Results as given in ChEMBL document CHEMBL3988442, “University of Dundee, Small-Polar-MMV Screening Library” (2021).
Out of some 38,000 compounds screened, about 1,200 (3.2%) showed an effect of 50% or more. The median lay at about -58%. The entries come from a sample that favours strong results as a whole.

System: Plasmodium falciparum
Assay: Calibr Malaria Delayed Death Assay SOP
Type: functional, organism-based
Parameters: scale not given: in the data most compounds retested in dose-response had high values
Details: concentration 4.99e-06 (unit not given; other assays of the set use mol/L)

Row | SMILES | Percent Effect [%]
1 | CC(NCC1(N(C)C)CCOCC1)c1ccc(Cl)cc1 (configuration not stated) | 72.75
2 | CC(CNC1CCN(c2ccccn2)CC1)Oc1ccc(F)cc1 (configuration not stated) | 47.69
3 | c1cncc(NCCNC2CCCNC2)c1 (configuration not stated) | -4.225
4 | Cc1ccc(C2(CN(C)Cc3sccc3C)CCNCC2)nc1 | 76.73
5 | CCC(NC(=O)CC(F)(F)F)c1ccccc1OCC(=O)N1CCCC1 (configuration not stated) | 15.61
6 | CCN1CCCC(O)(CNCc2ccc3c(c2)OCO3)C1 (configuration not stated) | 14.07
7 | COc1ccc(C[C@H]2CN(C(=O)c3cscn3)CC[C@@H]2OC)cc1 | -91.5
8 | COc1ccccc1N1CCC(CNS(=O)(=O)c2cccs2)C1 (configuration not stated) | 4.169
9 | Cc1cccc(COC2COC3(CCN(S(C)(=O)=O)CC3)C2)n1.O=C(O)C(F)(F)F (configuration not stated) | -59.75
10 | CC(C)CC(C)NCc1cccnc1N1CCN(c2ccccn2)CC1 (configuration not stated) | 55.01
11 | Cc1ccc2nc(CN3CCN(C4CCCC4)C(=O)C3)cc(O)c2c1 | -147.5
12 | CCC[C@@H]1CN(C(=O)c2cc3ccccc3cc2O)C[C@H]1N(C)C | 51.44
13 | O=C(Nc1ccccn1)C1CCN(Cc2cccc3c2OCCO3)CC1 | -6.102
14 | O=C1Nc2ccccc2/C1=C1\CCCCN1 | -131
15 | Cc1nc(N)ccc1CC1COc2ccccc2C1 (configuration not stated) | 39.32
16 | O=C(NCCc1ccncc1)c1ccc(S(=O)(=O)NC2CCC2)cc1 | -25
17 | CCN1CCCC(O)(CNCc2ccccc2F)C1 (configuration not stated) | 38.87
18 | O=C(Cc1ccccn1)N1C[C@H]2CCC[C@@]2(COc2ccccn2)C1 | -9.537
19 | CCC(CC)C(=O)NCCC(=O)N1CCN(c2ccccn2)CC1 | -127.9
20 | COc1cccc(CN2CC(O)CN(C(=O)C(C)(C)C)CC2=O)c1OC (configuration not stated) | -124
21 | CCn1cnc2c(cnn2-c2cccc(C)c2C)c1=O | -109.7
22 | Clc1ccccc1C1(c2ccnc(C3CC3)n2)CCNCC1 | 72.39
23 | Cc1ccc(C(=O)Nc2ccc3c(c2)N(C)CCN(C)C3)c(=O)[nH]1 | -25.5
24 | COC1CN(C(=O)NCC(N)=O)CCC(=O)N(C)c2ccccc21 (configuration not stated) | -44.55
25 | CCCN1CCC2(CC1)COc1ccccc1S(=O)(=O)N(CC1CC1)C2.O=C(O)C(F)(F)F | -32.31
26 | N#Cc1c(N)nc2c(c1-c1c[nH]nc1C1CCCCC1)CNCC2 | 6.508

Row | SMILES | Percent Effect [%]
27 | CS(=O)(=O)c1ccc(CN2CCCCC2c2cccc(F)c2)cc1 (configuration not stated) | -43.63
28 | COc1ccc(S(=O)(=O)N2C[C@@H]3CN(C)CCO[C@@H]3C2)cc1 | 58.7
29 | CCNc1nc(C)c(C(=O)N(C)Cc2nc(CC)no2)s1 | -30.42
30 | Cc1ccc(C(=O)N2CCCC3(C2)C(=O)N(C)c2ccccc23)c(=O)[nH]1 (configuration not stated) | -167.7
31 | Cc1ncccc1CNCC1CCN(CC(O)c2ccccc2)CC1 (configuration not stated) | 29.35
32 | CC(C)c1nc(CN2CCOC(CNc3cccnn3)C2)cs1 (configuration not stated) | -68.41
33 | C[C@@H]1CN(S(=O)(=O)c2ccc(F)cc2Cl)C[C@]1(C)O | -40.08
34 | CS(=O)(=O)CCCNCc1c(Cl)cccc1N1CCCC1 | 71.32
35 | COc1ccc(C2CCCN2C(=O)NCCCn2cccn2)cc1 (configuration not stated) | -95.69
36 | COC(=O)CCCC(=O)N1CCCCC1c1ccc(F)cc1 (configuration not stated) | -184.4
37 | CCn1c(C)nnc1Sc1nn2cc(C)nc2s1 | -124.9
38 | CNc1cc(C)nc(NCc2cc(C)cc3c(C)c(C)[nH]c23)n1 | 91.83
39 | CC(O)c1cccc(-n2c(CCC(=O)O)nc3ccccc32)c1 (configuration not stated) | -169.3
40 | N#Cc1cccc(CN2CC[C@@H]3CO[C@@H](CN4CCCC4)[C@@H]3C2)c1.O=C(O)C(F)(F)F.O=C(O)C(F)(F)F | 9.568
41 | Cn1cc(CC(=O)N2CCC(Nc3cccnn3)CC2)c2ccccc21 | -27.56
42 | Cc1occc1C(=O)N1CCOCC2(CCN(C3CCOCC3)C2)C1.O=C(O)C(F)(F)F (configuration not stated) | -32.59
43 | c1ccc(OCc2nc(CNCCn3cccn3)cs2)cc1 | 20.38
44 | COc1cc(CN(CCCN(C)C)Cc2ccccn2)cc2c1OCO2.O=C(O)CC(O)(CC(=O)O)C(=O)O | 79.66
45 | COc1cccc(C(c2c(C)n[nH]c2O)c2c(C)n[nH]c2O)c1OC | -4.815
46 | COc1cccc(CN(C)Cc2ccccc2C#N)c1OC | -10.45
47 | COc1cc(C)ccc1OCCC(=O)N1CCC(N2CC=CC2)C1 (configuration not stated) | -87.08
48 | CCC(=O)NC(CC)c1ccccc1C (configuration not stated) | -70.92
49 | CN(C)c1ncccc1NC(=O)C1CN(Cc2ccccc2)CCO1 (configuration not stated) | -7.192
50 | c1cncc(NCCNC2CCSCC2)c1 | -16.36
51 | O=C(N1CCCC1)N1CCN(Cc2cccnc2)c2ncccc2C1.O=C(O)C(F)(F)F.O=C(O)C(F)(F)F | -47.54
52 | O=C(NCc1ccc2c(c1)OCO2)c1ccccc1C1CCNC1 (configuration not stated) | -7.767

Row | SMILES | Percent Effect [%]
53 | O=S(=O)(C1CC1)N1CC[C@H](OCC2CC2)[C@@H]1Cc1ccncc1 | -74.15
54 | Cn1ccnc1SCCNC1CCN(c2ncccn2)CC1 | -15.99
55 | N#Cc1cccc(OCCN2CCCC2C(=O)N2CCSCC2)c1 (configuration not stated) | 50.57
56 | CCC[C@H]1CN(S(=O)(=O)c2ccccc2)C[C@@H]1N | 16.03
57 | CN1CC(c2ccccc2)CC2(CCN(Cc3ncc[nH]3)CC2)C1 (configuration not stated) | 82.67
58 | CCc1ccc(-c2cc(C(F)(F)F)nc(N3CCC(N)CC3)n2)cc1 | 81.95
59 | COCC(O)CNc1ccc(C#N)cc1C(F)(F)F (configuration not stated) | -11.9
60 | Cc1n[nH]cc1CNC1(c2ccc(Br)cc2)CC1 | 18.93
61 | CN1CCN(Cc2ccccc2CNC(=O)c2ccc(Br)cc2F)CC1 | 47.71
62 | COc1ccccc1CCNC(=O)NCC(=O)Nc1cccnc1 | -188.8
63 | CCc1nc(C2CCCN2C(=O)CCCn2cccn2)no1 (configuration not stated) | -167.4875
64 | COc1cccc(N2CCC(CNCc3cccc(C#N)c3)C2)c1 (configuration not stated) | -60.34
65 | CCN1CCC2(CC1)CC(NC(=O)c1csnn1)c1ccccc1O2.O=C(O)C(F)(F)F (configuration not stated) | -39.08
66 | CCn1cc(C(=O)NCc2cccnc2N(C)Cc2ccccc2)cn1 | -74.6
67 | Cc1cccc(CN2CCc3ncnc(N4CCN(C)CC4)c3CC2)n1.O=C(O)C(F)(F)F.O=C(O)C(F)(F)F | -236.1
68 | CN(C)c1ncc(CNC(=O)Nc2ccc(C(F)(F)F)cc2)n1C | 68.14
69 | COCCCN1CC2(CCCN(c3ncc(Cl)cc3F)C2)CCC1=O (configuration not stated) | -81.54
70 | CS(=O)(=O)CCN1CCC(Nc2c(Cl)cccc2C#N)CC1 | -32.59
71 | Cc1cc(C(N)=O)c(N2C[C@@H](C)[C@@](C)(O)C2)nc1C | -47.89
72 | COc1cc(-c2cccc3c2OC(CN)C3)cc(OC)c1OC (configuration not stated) | 46.68
73 | O=C(NCc1cc(=O)n2c(n1)CN(CC1CC1)CCC2)c1ccsc1.O=C(O)C(F)(F)F | -77.99
74 | CC(C)n1ccnc1CN1CCOC(CCc2ccccc2)C1 (configuration not stated) | 7.997
75 | O=c1cc2c(nn1CN1CCSCC1)CCC2 | -0.0745
76 | COCCNC(=O)Cn1cc2c(n1)c(C)nn2C | -119.4
77 | CC(NCc1ccncc1)c1cc2c(cc1Br)OCCO2 (configuration not stated) | 7.247
78 | COc1ncccc1CN1C[C@@H]2COC[C@]2(COc2ccccn2)C1.O=C(O)C(F)(F)F.O=C(O)C(F)(F)F.O=C(O)C(F)(F)F | -20.51

Row | SMILES | Percent Effect [%]
79 | CCC1(CC)CC(=O)N(CC(O)c2cc(F)ccc2F)C1=O (configuration not stated) | -120
80 | CCN1CCCN(S(=O)(=O)c2cnc3onc(C)c3c2)CC1 | -44.36
81 | Cc1c(C)n(CC(O)CN2CCC(C)CC2)c2c(Cl)cccc12 (configuration not stated) | 82.43
82 | Cl.c1cc(OCc2ccc3c(c2)OCO3)ccc1CNC1CC1 | -194.6
83 | CCc1ccc(CN2CCNC(C(=O)N3CCN(C)CC3)C2)o1 (configuration not stated) | -22.63
84 | CO[C@@H]1CN(c2ccccc2)S(=O)(=O)[C@@]12CCNC2 | -24.96
85 | CO[C@H]1CCN(Cc2cnn(C)c2)[C@@H]2CN(Cc3ccncc3)C[C@H]12.O=C(O)C(F)(F)F.O=C(O)C(F)(F)F.O=C(O)C(F)(F)F | -72.72
86 | COC(=O)N1CCCCC1C(=O)N1CCN(c2cccnc2)CC1 (configuration not stated) | -94.01
87 | CC(O)CN1CCc2onc(-c3ccccc3F)c2C1 (configuration not stated) | -120.6
88 | Cc1cccnc1CNCC1(O)CCCN(CC(C)(C)C)C1=O (configuration not stated) | -8.334
89 | CCC(=O)N1CCC2(CC1)CC(NC(=O)N(C)C)c1cc(C)ccc12 (configuration not stated) | -96.24
90 | CC[C@H]1CN2CC[C@H]1C[C@@H]2CNC(=O)Nc1cc(OC)cc(OC)c1 | 63.7
91 | Cn1ncc2c1CCCC2NCc1ccc(OCc2cccnc2)cc1 (configuration not stated) | 4.43
92 | C=C(C)COc1cccc(CNCCc2c[nH]cn2)c1 | 26.04
93 | Cc1ccc(-c2nc(CN3CCCC(Cn4cncn4)C3)co2)cc1 (configuration not stated) | -95.97
94 | CCC(NC1CCN(S(C)(=O)=O)CC1)c1cccs1 (configuration not stated) | -138.1
95 | Cc1nn(C)c2nc(NCCCN3CCCC(CO)C3)sc12 (configuration not stated) | -120
96 | Cc1nc(CN(C)C2CCN(CC3CCOCC3)C2)no1 (configuration not stated) | -100.7
97 | Fc1ccc(CN2CCOCC3(CCN(Cc4nccs4)C3)C2)cc1.O=C(O)C(F)(F)F.O=C(O)C(F)(F)F (configuration not stated) | -2.709
98 | COCCN(Cc1ccoc1)S(=O)(=O)c1cccc(C(F)(F)F)c1 | -154.4
99 | COCC1CC2(CCN(C(=O)c3ccco3)CC2)CN1C(C)C.O=C(O)C(F)(F)F (configuration not stated) | 24.38
100 | CNC1CCN(C2CCN(c3ccc(-c4ccco4)cc3)CC2)CC1 | 85.81
101 | CC(NCCN1CCC(N(C)C)CC1)c1ccc(F)cc1N(C)C (configuration not stated) | 55.63
102 | COc1ccccc1CN(Cc1cccc(C)c1)C(=O)[C@@H](N)CC(=O)O | -17.66
